HP1b chromo inh: HTS for Inhibitors of HP1-beta Chromodomain Interactions with Methylated Histone Tails. AlphaScreen HP1-beta / biotin-H3K9me3 peptide binding. actives 0.56% (n = 390,000). Potency, µM (doses to about 114 µM), without a hit: at the top dose activity change, negative = inhibition, hits mostly inhibitors. Chromobox protein homolog 1 (Homo sapiens), P83916; further: nearly all actives have a fitted effect of over 70% in size
Target sequence (P83916 whole entry, looked up): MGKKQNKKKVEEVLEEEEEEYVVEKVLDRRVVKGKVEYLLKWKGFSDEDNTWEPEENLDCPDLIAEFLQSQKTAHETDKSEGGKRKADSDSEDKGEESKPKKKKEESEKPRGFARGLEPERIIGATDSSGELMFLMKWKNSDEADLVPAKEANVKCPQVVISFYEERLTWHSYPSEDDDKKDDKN
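Compound inhibition of the preformed complex between 50 nM HP1-beta and 50 nM biotinylated H3K9me3 peptide was read by AlphaScreen. Buffer was PBS pH 7.4 with 0.01% Tween-20. Incubations ran 30 min at room temperature, with 10 ug/mL donor/acceptor beads.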
TDP1 inh: qHTS Assay for Inhibitors of Tyrosyl-DNA Phosphodiesterase (TDP1); Tyrosyl-DNA phosphodiesterase 1 (Homo sapiens), Q9NUW8; recombinant TDP1, AlphaScreen DNA substrate cleavage; Potency, µM (top dose mostly 130 µM), without a hit: top-dose activity change, negative = inhibition, most hits filed as inhibitors; actives 0.28% (n = 350,000); AID 485290, 2010; further: on the % scale 0 is the no-effect control and ±100 the full control effect; nearly all actives have a fitted effect of over 40% in size
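E. coli-derived human Tdp1, 1 nM final. Cpd preinc 15 min RT; substrate 15 nM final, 5 min RT; AS bead mix 10 ug/ml final, 10 min RT. Signal loss = tyrosine-FITC cleavage. No-enzyme wells = max signal.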
G9a inh: qHTS Assay for Inhibitors of Histone Lysine Methyltransferase G9a; AID 504332, 2011; actives 8.8% (n = 350,000); Potency, µM (highest dose often 102 µM), for inactives: top-dose activity, negative = inhibition, hits mostly inhibitors; G9a H3K9 monomethylation, AlphaScreen, 2 h; further: on the % scale 0 is the no-effect control and ±100 the full control effect; nearly all actives have a fitted effect of over 75% in size
Target sequence (Q96KQ7 913-1193 limits assumed): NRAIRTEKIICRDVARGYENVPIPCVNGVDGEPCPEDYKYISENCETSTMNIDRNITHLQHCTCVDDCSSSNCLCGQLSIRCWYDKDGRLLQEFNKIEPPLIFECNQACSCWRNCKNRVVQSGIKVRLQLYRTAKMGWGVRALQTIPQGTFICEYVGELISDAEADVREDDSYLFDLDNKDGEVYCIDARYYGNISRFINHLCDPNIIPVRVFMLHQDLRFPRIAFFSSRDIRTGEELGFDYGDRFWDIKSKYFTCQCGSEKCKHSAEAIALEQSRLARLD
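Quantitative HTS format: methyltransferase activity on a biotin-tagged H3K9 peptide is measured by AlphaScreen, using a rabbit anti-monomethyl-H3K9 antibody with streptavidin donor and anti-IgG acceptor beads. Final levels are 20 nM enzyme, 500 nM peptide, 20 uM SAM; 2 h RT.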
JMJD2A Tudor inh: qHTS Assay for Inhibitors of JMJD2A-Tudor Domain | Potency, µM (series often up to 114 µM), for the others: top-dose activity change, negative = inhibition, hits mostly inhibitors | AlphaScreen JMJD2A-Tudor / H3K4me3 peptide binding | actives 4.4% (n = 390,000) | Lysine-specific demethylase 4A (Homo sapiens), O75164; further: on the % scale 0 is the no-effect control and ±100 the full control effect; nearly all actives have a fitted effect of over 50% in size
Sfp inh: qHTS Assay for Inhibitors of Bacillus subtilis Sfp phosphopantetheinyl transferase (PPTase); 4'-phosphopantetheinyl transferase ffp (Bacillus subtilis), Q9F4F7; Biochemical Sfp PPTase activity, qHTS; Potency, µM, for the others: largest response in the series, negative = inhibition, most hits filed as inhibitors; actives 3.5% (n = 310,000);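 further: the enzyme is Sfp with the accession as filed and its product quenches rhodamine fluorescence; 0% = enzyme reaction without inhibitor and -100% = no enzyme wells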
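Reaction rates are the 30-min fluorescence difference (ex 525, em 598 nm) in wells containing 15 nM Sfp, 5 uM rhodamine-CoA and 12.5 uM BHQ-2-YbbR at pH 7.6 with 10 mM MgCl2.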
BAZ2B inh: qHTS Assay for Inhibitors of BAZ2B; Bromodomain adjacent to zinc finger domain protein 2B (Homo sapiens), Q9UIF8; AlphaScreen BAZ2B-H3K14Ac peptide displacement; Potency, µM (highest dose often 114 µM), inactives show at the top dose activity change, negative = inhibition, hits mostly inhibitors; actives 4.4% (n = 360,000); AID 504333, 2011; further: on the % scale 0 is the no-effect control and ±100 the full control effect; nearly all actives have a fitted effect of over 60% in size
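Compounds, titrated to a top concentration of 110 uM, were incubated 30 min at room temperature with preformed BAZ2B/acetyl-K14 H3 peptide complex (50 nM each). Proximity signal was measured by AlphaScreen after 20 min with beads.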
An asterisk follows results filed as active; ? = inconclusive; · = no result given; [ ] = remark or other dose. Compounds with a hit are over-represented: about 12% of the library has one in this group of screens. The call rests on the fitted dose curve; in most records, active means well fitted curve in the direction sought with a large enough effect; inconclusive means small, poorly fitted or top-dose-only effect, or another doubt; inactive means no such curve, though single readings can be large; an effect the other way counts as inactive or inconclusive. Potency means the concentration at half of the fitted maximal effect.

SMILES | HP1b chromo inh | TDP1 inh | G9a inh | JMJD2A Tudor inh | Sfp inh | BAZ2B inh
N#C/C(=C\c1cccc(O)c1)c1nc2ccccc2o1 | 3% | 8% | -26% | -23% | 79µM* | -25%
COc1ccc(CNC(=O)CCCCCn2c(=O)[nH]c3ccccc3c2=O)cc1 | 28% | 7% | -3%[59 µM] | -8% | · | -2%
O=C(Cn1nnc(-c2ccc(Cl)cc2)n1)N1CCN(C(=O)c2ccco2)CC1 | 43% | 2% | 24%[12.7 µM] | -1% | · | 12%
CC(C(=O)Nc1cccnc1)C1Sc2ccccc2NC1=O (centres undefined) | 43% | 3% | · | -8% | -23% | -4%
Cc1cccc2sc(NNC(=O)c3ccc(S(=O)(=O)N4CCc5ccccc5C4)cc3)nc12 | -15% | 4% | 40µM* | 8.9µM* | ? | 4µM*
Cn1c(SCc2ccccc2)nnc1C1CCCNC1 (centres undefined) | 13% | 2% | ? | ? | 17% | ?
CCn1c(/C=C\c2ccccc2C)nc2ccccc2c1=O | 96% | 0% | 112% | 54% | 4% | 10%
O=C(CN1CCCCCC1)NC(c1ccccc1)c1ccccc1 | ? | · | 7.9µM* | 22µM* | -30% | 79µM*
O=C(Cc1ccccc1)Nc1sc2c(c1C(=O)Nc1ccccc1Cl)CCCC2 | -2% | -5%[12.3 µM] | 7.1µM* | -13% | · | -4%
O=C(COC(=O)c1cnc(Cl)c(Cl)c1)NCc1cccs1 | -3% | 3% | 25%[0.0925 µM] | 22µM* | 19% | 4%
Cc1ccccc1NC(=S)NN1CCN(C)CC1 | 22% | -2% | 46%[12.7 µM] | -10% | 0% | 3%
Cc1cc(=O)[nH]c(N/N=C/c2c[nH]c3ccccc23)n1 | 13% | ? | ? | -13% | 28µM* | 19%
CC(C)(C)c1ccc(OCC(O)CSc2ncn[nH]2)cc1 (centres undefined) | 30% | -1% | 8.9µM* | 32µM* | -13% | -8%
COc1cccc(C2c3c(ncn(-c4ccccc4-c4ccccc4)c3=N)Oc3ccc4ccccc4c32)c1 (centres undefined) | · | 1% | · | ? | · | ·
O=C(O)CSc1cc(NS(=O)(=O)c2cccc([N+](=O)[O-])c2)c2ccccc2c1O | 10µM* | 10% | 2.5µM* | -35%[11.4 µM] | 2.8µM* | ?
O=C1CCC/C(=N/Nc2ccc(Cl)cc2)C1 | ? | 11% | 4.5µM* | 45µM* | 20µM* | 45µM*
CCc1ccc(NC(=O)[C@H](C)NC(=O)C2CCN(C(=O)[C@@H](N)C(C)C)CC2)cc1 | 33% | · | 50µM* | -3% | 14% | -16%
Cc1ccc(NC(=O)C(=O)NNC(=O)c2cccs2)cc1 | 38% | 0% | 4µM* | -9% | 16% | -24%
CCc1ccc(-c2csc(NC(=O)C3=COCCO3)n2)cc1 | 19% | 3% | 2%[12.7 µM] | 0% | · | 3%
O=C(c1cnccn1)N1CCN(C/C=C/c2ccccc2)CC1 | 35% | 4% | -9%[59 µM] | -2% | 15% | 8%
Cc1ccc(C)c(S(=O)(=O)Nc2cc(SCC(=O)O)c(O)c3ccccc23)c1 | ? | 5% | 1.1µM* | 40µM* | 3.5µM* | 20µM*
CCCN1C(=O)c2ccccc2NC1c1ccc(O)c(OCC)c1 (centres undefined) | 23% | · | -5% | -9% | 0% | 20%
Cc1ccc(O)c(N=Cc2ccc(C)s2)c1 | 42% | 8% | -50%[59 µM] | -6% | 56µM* | -29%
Cc1ccc(C)c(NC(=O)C(=O)NCC(c2cccnc2)N2CCN(c3ccc(F)cc3)CC2)c1 (centres undefined) | 10% | -4% | ? | -36% | · | -37%
O=S(=O)(Nc1ccc(S(=O)(=O)N2CCCCCC2)cc1)c1cccs1 | 14% | 4% | 7%[12.7 µM] | -5% | 10% | 4%

Bioassay records from PubChem.
